# Source: PubChem (National Center for Advancing Translational Sciences (NCATS))
# JMJD2A Tudor inh = qHTS Assay for Inhibitors of JMJD2A-Tudor Domain. AlphaScreen JMJD2A-Tudor / H3K4me3 peptide binding. Potency, µM (titrated, usually from 114 µM), without a hit: at the highest dose activity change, negative = inhibition, actives largely listed as inhibitors. hit rate 4.4% among 390,000. AID 504339, 2011; note: % is set by controls: 0 for no effect and ±100 for the full control effect; nearly all actives have a fitted effect of over 50% in size
# Target sequence (O75164 whole entry, looked up, the tested form may be a part): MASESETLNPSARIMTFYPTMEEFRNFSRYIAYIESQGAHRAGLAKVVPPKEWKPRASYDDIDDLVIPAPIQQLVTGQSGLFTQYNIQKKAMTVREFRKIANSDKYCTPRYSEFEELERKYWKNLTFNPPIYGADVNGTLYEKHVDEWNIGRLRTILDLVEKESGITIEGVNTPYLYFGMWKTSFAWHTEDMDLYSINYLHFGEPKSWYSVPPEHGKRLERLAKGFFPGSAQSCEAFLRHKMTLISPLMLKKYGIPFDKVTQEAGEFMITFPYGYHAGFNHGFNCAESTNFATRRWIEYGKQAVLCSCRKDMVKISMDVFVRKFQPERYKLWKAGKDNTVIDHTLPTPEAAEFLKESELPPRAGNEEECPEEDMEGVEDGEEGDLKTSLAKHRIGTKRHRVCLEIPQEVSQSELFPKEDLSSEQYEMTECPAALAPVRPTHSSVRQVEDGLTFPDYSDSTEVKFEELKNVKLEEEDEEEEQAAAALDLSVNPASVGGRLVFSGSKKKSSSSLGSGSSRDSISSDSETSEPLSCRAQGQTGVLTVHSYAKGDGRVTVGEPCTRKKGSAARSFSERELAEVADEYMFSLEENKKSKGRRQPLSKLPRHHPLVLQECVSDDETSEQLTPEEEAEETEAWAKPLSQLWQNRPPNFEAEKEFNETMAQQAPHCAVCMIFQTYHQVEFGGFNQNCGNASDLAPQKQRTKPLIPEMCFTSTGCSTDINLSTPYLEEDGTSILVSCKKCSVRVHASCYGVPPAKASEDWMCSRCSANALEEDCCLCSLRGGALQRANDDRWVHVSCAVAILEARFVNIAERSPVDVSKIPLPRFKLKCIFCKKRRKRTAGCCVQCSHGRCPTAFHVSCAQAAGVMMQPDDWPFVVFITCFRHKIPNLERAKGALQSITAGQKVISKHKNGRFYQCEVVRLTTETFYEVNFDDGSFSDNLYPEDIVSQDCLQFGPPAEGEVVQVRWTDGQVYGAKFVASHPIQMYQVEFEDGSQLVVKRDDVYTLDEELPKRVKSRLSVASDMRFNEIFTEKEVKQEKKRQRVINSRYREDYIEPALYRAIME
# G9a inh = qHTS Assay for Inhibitors of Histone Lysine Methyltransferase G9a; hit rate 8.8% among 350,000; G9a H3K9 monomethylation, AlphaScreen, 2 h; Histone-lysine N-methyltransferase EHMT2 (Homo sapiens), Q96KQ7; Potency, µM (titrated, usually from 102 µM), inactives show top-dose activity, negative = inhibition, most hits filed as inhibitors; AID 504332, 2011; note: % is set by controls: 0 for no effect and ±100 for the full control effect; nearly all actives have a fitted effect of over 75% in size
#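 Methyltransferase reactions run at room temperature for 2 h (20 nM enzyme, 500 nM biotin-H3K9 peptide, 20 uM SAM) after a 15 min compound preincubation; product detected by AlphaScreen beads and anti-H3K9me1 antibody.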
# BAZ2B block = qHTS Assay for Inhibitors of BAZ2B. hit rate 4.4% among 360,000. Bromodomain adjacent to zinc finger domain protein 2B (Homo sapiens), Q9UIF8. AlphaScreen BAZ2B-H3K14Ac peptide displacement. Potency, µM (highest dose often 114 µM), for inactives: top-dose activity change, negative = inhibition, hits mostly inhibitors; note: % is set by controls: 0 for no effect and ±100 for the full control effect; nearly all actives have a fitted effect of over 60% in size
#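 AlphaScreen displacement: compounds (up to 110uM) incubated 30 min at room temperature with a preformed 50 nM BAZ2B/50 nM biotinylated H3K14Ac peptide complex in PBS pH 7.4 with Tween-20. Donor and acceptor beads at 10 ug/mL final added, 20 min light-protected before reading.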
# HP1b chromo inh = HTS for Inhibitors of HP1-beta Chromodomain Interactions with Methylated Histone Tails; Chromobox protein homolog 1 (Homo sapiens), P83916; Potency, µM (top dose mostly 114 µM), for inactives: at the top dose activity change, negative = inhibition, most hits filed as inhibitors; hit rate 0.56% among 390,000; AlphaScreen HP1-beta / biotin-H3K9me3 peptide binding; AID 540317, 2011; note: nearly all actives have a fitted effect of over 70% in size
#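 AlphaScreen: HP1-beta (50 nM) preformed 30 min with biotin-H3(1-18)K9me3 peptide (50 nM) in PBS pH 7.4, 0.01% Tween-20. Compound added for 30 min at RT, then streptavidin donor/nickel chelate acceptor beads (10 ug/mL) for 30 min.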
# 12-LOX inh = Primary qHTS assay for inhibitors of human arachidonate 12S-lipoxygenase (ALOX12): Round 2; Polyunsaturated fatty acid lipoxygenase ALOX12 (Homo sapiens), P18054; purified 12hLO, xylenol orange hydroperoxide absorbance; hit rate 1.1% among 580,000; Potency, µM (doses to about 108 µM), for inactives: at the highest dose activity change, negative = inhibition, most hits filed as inhibitors; AID 1671190, 2021; note: % is set by controls: 0 for no effect and ±100 for the full control effect
#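 Purified human 12hLO (150 nM final) in 25 mM Hepes, 0.01% Triton X-100, pH 7.0 was preincubated 15 min at room temperature with compound. Then 40 uM arachidonic acid was added, 30 min. Hydroperoxide was read by Fe-XO absorbance ratio 573/405 nm.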
# PLK1 PBD block = qHTS for Inhibitors of PLK1-PDB (polo-like kinase 1 - polo-box domain): Primary Screen; Serine/threonine-protein kinase PLK1 (Homo sapiens), P53350; Plk1 PBD binding of FITC phosphopeptide, fluorescence polarization; Potency, µM, for inactives: max response, negative = inhibition, actives largely listed as inhibitors; hit rate 2.8% among 360,000; AID 720504, 2013; note: series mostly up to about 57 µM; % is set by controls: 0 for no effect and ±100 for the full control effect; nearly all actives have a fitted effect of over 65% in size
# * = called active by the depositor; ? = inconclusive; / = no result given; [ ] = remark or other dose. Shown are actives, neighbours in structure and some others; about 9% of the full set was active somewhere. Calls come from the whole dose curve; as a rule, active = well fitted curve in the direction sought with a large enough effect; inconclusive = small, poorly fitted or top-dose-only effect, or another doubt; inactive = no such curve, though single readings can be large; an effect the other way counts as inactive or inconclusive. Potency is the fitted concentration of half-maximal effect.
SMILES,JMJD2A Tudor inh,G9a inh,BAZ2B block,HP1b chromo inh,12-LOX inh,PLK1 PBD block
O=Cc1ccc2oc3nc4n(c(=O)c3c(=O)c2c1)CCCS4,?,?,56.2µM*,?,-8.7%,?
Cc1cc(Cl)cc(Cl)c1OCCCCN(C)C,44.7µM*,8.91µM*,-34.7%,?,-21.1%,-18.9%
CC(C)Oc1ccc(C(=O)NCC(c2ccc(N(C)C)cc2)N2CCc3ccccc32)cc1 (configuration not stated),7.08µM*,14.1µM*,15.8µM*,?,-17.6%,/
CCc1nnc(N/N=C/c2cccs2)n1N,-12.0%,50.1µM*,-6.3%,34.6%,-15.9%,-7.7%
COc1ccc(N2CCN(C(=O)CCCCCn3c(=O)[nH]c4ccsc4c3=O)CC2)cc1,-25.4%,39.8µM*,-21.0%,-16.1%,5.5%,-3.4%
COc1ccc(NC(=O)N2CCCC(Cn3cnc4cccnc43)C2)cc1 (configuration not stated),/,/,/,/,-22.6%,/
CN1CCN(c2ccc(NC(=O)CSc3nnnn3-c3ccccc3F)cc2)CC1,-30.3%,79.4µM*,-21.3%[57.1 µM],2.5%,-3.2%,-2.2%
COc1cccc(NC(=O)C2=NO[C@@H]3CN(Cc4ccc(F)cc4)C[C@H]23)c1,/,/,/,/,-1.3%[176 µM],/
COc1ccc(C(=O)N2CCC(c3nn(-c4ccc(OC)cc4)c(=O)[nH]3)CC2)cc1,/,/,/,/,14.1%,/
COCC(=O)N1C[C@H]2CON(C)[C@H]2C[C@H]1c1cccc(-c2ccc(C#N)cc2)c1,-2.7%,/,/,61.6%,-9.9%,-3.6%
CC(C)C1N=C2c3ccccc3N=C(SCc3cc(=O)n4cc(Cl)ccc4n3)N2C1=O (configuration not stated),-5.8%,-4.3%,-25.3%,51.8%,8.6%,-1.1%
CCn1c(CNC(=O)c2cccc(C)c2)nnc1SCC(=O)NC1=NCCS1,-1.8%,-46.3%,-14.5%,16.7%,-14.6%,-12.4%
O=c1oc2ccccc2c2oc3cc(O)c(O)cc3c12,7.94µM*,/,39.8µM*,?,6.31µM*,-24.3%
CC(=O)N/C(=C\c1ccc(C)o1)C(=O)NCc1ccccc1,-28.3%,70.8µM*,-1.5%,42.7%,-3.4%,-16.7%
O=C1SC(c2ccccc2)=C/C1=C\N1CCCCC1,50.1µM*,3.1%[0.0925 µM],50.1µM*,?,?,-15.7%
CSCCC(NS(=O)(=O)c1ccccc1F)C(=O)NCC(C)(C)N1CCOCC1 (configuration not stated),1.4%,15.8%[59 µM],-2.5%,22.1%,32.0%,7.9%
CC(=O)Nc1ccc(/C=N/Nc2nc3ccccc3s2)cc1,-5.1%,-2.8%,-1.4%,41.1%,18.0%,3.0%
O=C(NC(=S)Nn1cnnc1)c1ccccc1Br,-14.7%,-126.6%[59 µM],-28.3%,?,-26.3%,29.9µM*
O=C(CC[C@H]1O[C@@H](n2ccc(=O)[nH]c2=O)[C@H](O)[C@@H]1O)N[C@H](Cc1ccccc1)C(=O)NCc1ccccc1,/,/,/,/,-9.5%,2.8%
CCn1c(=O)cc(OCC(=O)NC(C)c2ccc3c(c2)OCCO3)c2ccccc21 (configuration not stated),?,3.9%[59 µM],-2.2%,?,0.0%,26.7µM*
CC(=O)c1ccccc1OCCOCCOCCOc1ccccc1C(C)=O,-0.8%,/,-14.0%,21.1%,4.6%,-14.1%
CC(=O)c1ccc(-c2c(C3C4C=CCC(C)C4C(=O)N3Cc3ccccc3)ccc3ccccc23)cc1 (configuration not stated),-30.3%,/,/,23.4%,/,/
CN(C(=O)CCc1ncc(-c2ccc(Cl)cc2)o1)C1C2CC3CC(C2)CC1C3 (configuration not stated),/,/,/,/,10.5%,/
CCOC(=O)c1c(NC(C)=O)sc2c(OC)c(Br)ccc12,-8.7%,?,10.2%,29.7%,-2.7%[57.4 µM],-12.2%
Cc1nn(-c2ccccc2)c(C)c1-c1cc(C(=O)N/N=C/c2ccc(O)cc2)[nH]n1,-11.8%[11.4 µM],?,-19.6%,34.5%,17.1%,-11.6%
SMILES,JMJD2A Tudor inh,G9a inh,BAZ2B block,HP1b chromo inh,12-LOX inh,PLK1 PBD block
COc1ccc(-c2nnc3ccc(N4CCc5ccccc5C4)nn23)nc1,/,/,/,/,20.3%[176 µM],/
O=C(NCCCn1ccnc1)c1ccc(NS(=O)(=O)c2cccc([N+](=O)[O-])c2)cc1,-6.2%,-40.2%,-0.8%,38.8%,-1.2%,3.0%
CC(=O)Nc1ccc(Nc2ncnc3ccccc23)cc1,/,?,-22.3%,/,/,/
CCc1ccc2nc(N(CCCN(C)C)C(=O)c3ccc(S(=O)(=O)N4CCCC4)cc3)sc2c1,-35.3%,50.1µM*,-30.3%,18.5%,?,-17.0%
O=C(Cn1c(C(F)(F)F)nc2ccccc21)OCC(=O)c1c[nH]c2ccccc12,-14.3%,-27.7%,14.8%,14.8%,-5.3%,-2.2%
COc1ccccc1NC(=O)CSc1ncc(CO)n1Cc1ccc(F)cc1,?,-6.3%[0.501 µM],?,0.9%,49.5%,9.47µM*
C[C@H]1CN([C@@H](C)CO)C(=O)CCCn2nncc2CO[C@@H]1CN(C)C(=O)Nc1ccc2c(c1)OCO2,/,/,/,/,-2.1%,5.32µM*
O=C(O)c1ccc(N/N=C/c2c[nH]c3ccccc23)cc1,-18.5%,?,?,21.4%,0.0%,-26.6%
CC1(C)CC(=O)c2c(C(F)(F)F)nn(-c3ccc(C(N)=O)c(NC4CCC(O)CC4)c3)c2C1 (configuration not stated),/,/,/,/,-12.3%[57.4 µM],/
OC[C@@H]1O[C@H](CNCc2ccc(F)cc2)[C@H](N2CCOCC2)[C@@H]1O,/,/,/,/,28.2µM*,/
Cc1cccc(NS(=O)(=O)c2ccc(Br)s2)n1,-11.3%,?,-8.1%,25.1%,?,-11.8%
O=C(N/N=C/c1ccco1)c1ccccc1OCc1ccccc1Cl,-32.6%,-12.6%[59 µM],-37.8%,31.5%,-4.7%,-11.1%
Cc1ccc(O)c(-c2cc3ccccc3[nH]2)c1,?,?,44.7µM*,?,?,3.0%
CCOC(=O)C(C)Oc1ccc2c(=O)c(-c3csc(C)n3)coc2c1 (configuration not stated),/,/,/,/,-6.0%,/
COc1ccc(S(=O)(=O)N=Nc2c(O)[nH]c3ccccc23)cc1,-26.9%,3.16µM*,-3.4%,61.4%,?,-14.1%
O=[N+]([O-])c1cc([N+](=O)[O-])c(Oc2c(F)cc(F)cc2F)cc1NN1CCCCC1,?,50.1µM*,?,?,-9.2%,-6.0%
